# PMC7862700, “An all-to-all approach to the identification of sequence-specific readers for epigenetic DNA modifications on cytosine”
# Experiments:
# Assay in all cases: DAPPL (digital affinity profiling via proximity ligation, sequencing); 10 mM Tris-HCl pH 7.5, 50 mM NaCl, 1 mM DTT, 4% glycerol, room temperature, 30 min; GST-TFs on glutathione beads, 16-mer random dsDNA library, 0.1% formaldehyde crosslink after washing; high values mean tight binding
# FLI1 = biological target: T1, FLI1 (Homo sapiens, UniProt Q01543 1-452); conditions: protein: recombinant; tags: N-terminal GST; dsDNA, one strand shown
# T1 sequence: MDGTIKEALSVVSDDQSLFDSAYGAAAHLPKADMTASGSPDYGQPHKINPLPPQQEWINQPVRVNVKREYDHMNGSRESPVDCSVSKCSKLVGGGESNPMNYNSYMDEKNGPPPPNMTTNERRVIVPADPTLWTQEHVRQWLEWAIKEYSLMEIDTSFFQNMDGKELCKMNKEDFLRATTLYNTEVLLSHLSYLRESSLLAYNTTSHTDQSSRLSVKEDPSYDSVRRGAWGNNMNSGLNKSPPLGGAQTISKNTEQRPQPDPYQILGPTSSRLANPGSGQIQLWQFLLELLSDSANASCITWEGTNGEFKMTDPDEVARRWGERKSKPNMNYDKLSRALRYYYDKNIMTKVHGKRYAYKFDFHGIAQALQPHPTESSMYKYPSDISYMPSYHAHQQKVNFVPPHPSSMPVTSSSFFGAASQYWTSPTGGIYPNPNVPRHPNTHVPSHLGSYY
# In short: (§1)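 A tag-only sample was pooled with DNA-barcoded human transcription factors that had been expressed in yeast as GST fusions and captured on glutathione beads. The pools were incubated for 30 min at room temperature with 200 nmole of a random double-stranded 16-mer DNA library in Tris/NaCl/DTT/glycerol buffer, then washed, crosslinked with 0.1% formaldehyde, proximity-ligated (BsaI/T4 ligase, 1 h, 37 °C), PCR-amplified and sequenced on an Illumina NextSeq500. Binding signal is each hexamer's read frequency for a factor divided by its frequency for the tag-only sample.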
# ELK1 = biological target: T2, ELK1 (Homo sapiens, UniProt P19419 1-428); conditions: protein: recombinant; tags: N-terminal GST; dsDNA, one strand shown
# T2 sequence: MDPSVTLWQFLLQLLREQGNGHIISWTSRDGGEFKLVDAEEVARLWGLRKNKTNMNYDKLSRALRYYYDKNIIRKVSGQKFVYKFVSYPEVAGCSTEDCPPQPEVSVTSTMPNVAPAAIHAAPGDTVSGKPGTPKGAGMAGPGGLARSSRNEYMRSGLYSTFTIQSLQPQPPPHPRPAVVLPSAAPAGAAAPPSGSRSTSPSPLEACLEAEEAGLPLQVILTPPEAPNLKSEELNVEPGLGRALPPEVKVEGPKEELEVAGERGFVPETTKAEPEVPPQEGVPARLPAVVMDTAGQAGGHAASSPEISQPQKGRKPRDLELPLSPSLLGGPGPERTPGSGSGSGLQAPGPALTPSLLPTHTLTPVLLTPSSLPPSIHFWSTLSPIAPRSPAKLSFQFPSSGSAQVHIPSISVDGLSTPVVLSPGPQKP
# In short: as §1
# GABPA = biological target: T3, GABPA (Homo sapiens, UniProt Q06546 1-454); conditions: protein: recombinant; tags: N-terminal GST; dsDNA, one strand shown
# T3 sequence: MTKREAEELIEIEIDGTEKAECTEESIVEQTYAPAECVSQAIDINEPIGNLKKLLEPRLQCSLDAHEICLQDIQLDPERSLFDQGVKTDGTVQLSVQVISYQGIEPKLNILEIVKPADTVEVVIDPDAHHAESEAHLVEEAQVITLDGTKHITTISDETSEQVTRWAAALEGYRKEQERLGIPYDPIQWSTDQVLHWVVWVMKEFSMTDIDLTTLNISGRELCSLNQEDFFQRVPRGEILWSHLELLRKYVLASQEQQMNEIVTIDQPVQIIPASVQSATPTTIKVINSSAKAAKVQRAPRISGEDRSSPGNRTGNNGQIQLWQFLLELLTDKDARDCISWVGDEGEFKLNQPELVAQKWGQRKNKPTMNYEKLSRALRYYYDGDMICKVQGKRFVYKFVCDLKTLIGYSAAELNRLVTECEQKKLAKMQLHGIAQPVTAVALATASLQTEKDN
# In short: as §1
# ERG = biological target: T4, ERG (Homo sapiens, UniProt P11308 1-479); conditions: protein: recombinant; tags: N-terminal GST; dsDNA, one strand shown
# T4 sequence: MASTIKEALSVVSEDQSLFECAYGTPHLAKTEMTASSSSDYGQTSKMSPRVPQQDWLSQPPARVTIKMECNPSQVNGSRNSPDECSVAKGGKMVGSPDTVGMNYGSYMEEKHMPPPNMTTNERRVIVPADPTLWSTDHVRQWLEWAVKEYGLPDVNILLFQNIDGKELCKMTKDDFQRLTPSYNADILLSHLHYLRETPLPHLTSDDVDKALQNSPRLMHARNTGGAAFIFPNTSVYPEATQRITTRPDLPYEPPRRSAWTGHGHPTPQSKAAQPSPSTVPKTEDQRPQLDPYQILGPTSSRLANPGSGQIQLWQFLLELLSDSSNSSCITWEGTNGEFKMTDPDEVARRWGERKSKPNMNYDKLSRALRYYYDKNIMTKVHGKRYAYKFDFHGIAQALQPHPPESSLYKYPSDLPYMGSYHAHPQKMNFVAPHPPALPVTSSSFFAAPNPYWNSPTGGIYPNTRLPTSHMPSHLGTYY
# In short: as §1
# ELF1 = ELF1 (Homo sapiens, UniProt P32519 1-619); conditions: protein: recombinant; tags: N-terminal GST; dsDNA, one strand shown
# Chain of ELF1 (P32519 whole entry): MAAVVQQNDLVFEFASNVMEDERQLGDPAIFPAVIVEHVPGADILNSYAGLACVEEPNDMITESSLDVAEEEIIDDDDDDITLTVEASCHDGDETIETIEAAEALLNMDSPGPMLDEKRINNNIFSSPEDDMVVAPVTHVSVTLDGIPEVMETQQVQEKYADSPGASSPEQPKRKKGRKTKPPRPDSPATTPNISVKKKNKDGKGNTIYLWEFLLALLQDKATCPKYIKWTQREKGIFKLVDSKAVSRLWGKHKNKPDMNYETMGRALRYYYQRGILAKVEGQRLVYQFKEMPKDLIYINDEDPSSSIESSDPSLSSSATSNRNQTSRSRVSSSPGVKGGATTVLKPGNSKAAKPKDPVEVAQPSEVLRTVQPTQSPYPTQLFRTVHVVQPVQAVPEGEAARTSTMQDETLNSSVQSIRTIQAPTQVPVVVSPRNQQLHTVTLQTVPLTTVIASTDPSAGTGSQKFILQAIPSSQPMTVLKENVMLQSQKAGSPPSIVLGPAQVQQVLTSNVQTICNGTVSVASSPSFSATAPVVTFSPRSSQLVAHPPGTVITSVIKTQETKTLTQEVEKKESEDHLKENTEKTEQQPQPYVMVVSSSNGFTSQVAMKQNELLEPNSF
# In short: as §1
# EHF = biological target: T5, EHF (Homo sapiens, UniProt Q9NZC4 1-300); conditions: protein: recombinant; tags: N-terminal GST; dsDNA, one strand shown
# T5 sequence: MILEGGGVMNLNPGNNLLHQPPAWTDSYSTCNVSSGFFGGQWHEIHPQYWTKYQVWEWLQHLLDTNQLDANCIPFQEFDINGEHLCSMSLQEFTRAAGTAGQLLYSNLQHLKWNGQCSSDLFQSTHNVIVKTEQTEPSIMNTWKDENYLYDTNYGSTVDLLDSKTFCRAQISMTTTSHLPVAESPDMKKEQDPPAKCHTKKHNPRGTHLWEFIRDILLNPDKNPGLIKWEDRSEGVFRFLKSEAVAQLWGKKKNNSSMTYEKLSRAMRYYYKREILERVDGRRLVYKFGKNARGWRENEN
# In short: as §1
# SPI1 = SPI1 (Homo sapiens, UniProt P17947 1-270); conditions: protein: recombinant; tags: N-terminal GST; dsDNA, one strand shown
# In short: as §1
# SPIB = SPIB (Homo sapiens, UniProt Q01892 1-262); conditions: protein: recombinant; tags: N-terminal GST; dsDNA, one strand shown
# Chain of SPIB (Q01892 whole entry): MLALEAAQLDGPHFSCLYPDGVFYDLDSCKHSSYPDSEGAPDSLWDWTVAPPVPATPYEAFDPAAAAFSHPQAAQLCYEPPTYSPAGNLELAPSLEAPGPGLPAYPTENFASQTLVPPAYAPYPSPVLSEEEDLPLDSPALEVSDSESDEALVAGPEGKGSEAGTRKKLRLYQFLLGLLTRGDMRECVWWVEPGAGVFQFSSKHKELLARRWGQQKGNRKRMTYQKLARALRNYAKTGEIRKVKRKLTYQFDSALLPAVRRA
# In short: as §1
# ELK3 = biological target: T6, ELK3 (Homo sapiens, UniProt P41970 1-407); conditions: protein: recombinant; tags: N-terminal GST; dsDNA, one strand shown
# T6 sequence: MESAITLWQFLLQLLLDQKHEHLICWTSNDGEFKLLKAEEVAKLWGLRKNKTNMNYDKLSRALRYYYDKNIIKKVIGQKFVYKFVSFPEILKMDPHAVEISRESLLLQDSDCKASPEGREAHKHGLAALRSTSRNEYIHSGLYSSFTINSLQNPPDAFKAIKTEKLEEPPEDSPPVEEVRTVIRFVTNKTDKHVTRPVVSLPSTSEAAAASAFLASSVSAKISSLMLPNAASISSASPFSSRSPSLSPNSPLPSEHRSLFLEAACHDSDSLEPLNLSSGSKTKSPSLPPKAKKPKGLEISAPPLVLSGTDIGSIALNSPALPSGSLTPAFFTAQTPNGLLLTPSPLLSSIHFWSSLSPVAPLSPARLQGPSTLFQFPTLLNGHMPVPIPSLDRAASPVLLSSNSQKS
# In short: as §1
# FEV = biological target: T7, FEV (Homo sapiens, UniProt Q99581 1-238); conditions: protein: recombinant; tags: N-terminal GST; dsDNA, one strand shown
# T7 sequence: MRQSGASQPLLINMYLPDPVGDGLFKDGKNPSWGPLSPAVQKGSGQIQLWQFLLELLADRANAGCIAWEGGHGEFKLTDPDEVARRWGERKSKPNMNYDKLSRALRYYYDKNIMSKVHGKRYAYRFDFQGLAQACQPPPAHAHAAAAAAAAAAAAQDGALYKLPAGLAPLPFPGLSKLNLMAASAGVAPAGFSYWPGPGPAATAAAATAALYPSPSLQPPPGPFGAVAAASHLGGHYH
# In short: as §1
# ETV5 = ETV5 (Homo sapiens, UniProt P41161 1-510); conditions: protein: recombinant; tags: N-terminal GST; dsDNA, one strand shown
# Chain of ETV5 (P41161 whole entry): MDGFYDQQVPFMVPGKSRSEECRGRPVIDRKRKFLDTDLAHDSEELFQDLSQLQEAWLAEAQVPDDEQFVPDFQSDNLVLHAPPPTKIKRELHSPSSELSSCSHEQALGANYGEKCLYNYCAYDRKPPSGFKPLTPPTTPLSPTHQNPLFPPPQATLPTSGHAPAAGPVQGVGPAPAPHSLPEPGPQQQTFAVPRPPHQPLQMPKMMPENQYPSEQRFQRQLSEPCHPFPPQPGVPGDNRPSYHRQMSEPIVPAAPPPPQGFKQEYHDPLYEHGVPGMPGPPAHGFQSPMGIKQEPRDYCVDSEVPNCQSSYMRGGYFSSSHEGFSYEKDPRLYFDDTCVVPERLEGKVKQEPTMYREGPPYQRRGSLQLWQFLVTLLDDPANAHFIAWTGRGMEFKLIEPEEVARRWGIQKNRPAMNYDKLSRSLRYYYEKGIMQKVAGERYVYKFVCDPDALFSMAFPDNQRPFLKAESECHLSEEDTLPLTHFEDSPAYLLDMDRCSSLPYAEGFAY
# In short: as §1
# HSF1 = HSF1 (Homo sapiens, UniProt Q00613 1-529); conditions: protein: recombinant; tags: N-terminal GST; chain copies: 3; dsDNA, one strand shown
# Chain of HSF1 (Q00613 whole entry): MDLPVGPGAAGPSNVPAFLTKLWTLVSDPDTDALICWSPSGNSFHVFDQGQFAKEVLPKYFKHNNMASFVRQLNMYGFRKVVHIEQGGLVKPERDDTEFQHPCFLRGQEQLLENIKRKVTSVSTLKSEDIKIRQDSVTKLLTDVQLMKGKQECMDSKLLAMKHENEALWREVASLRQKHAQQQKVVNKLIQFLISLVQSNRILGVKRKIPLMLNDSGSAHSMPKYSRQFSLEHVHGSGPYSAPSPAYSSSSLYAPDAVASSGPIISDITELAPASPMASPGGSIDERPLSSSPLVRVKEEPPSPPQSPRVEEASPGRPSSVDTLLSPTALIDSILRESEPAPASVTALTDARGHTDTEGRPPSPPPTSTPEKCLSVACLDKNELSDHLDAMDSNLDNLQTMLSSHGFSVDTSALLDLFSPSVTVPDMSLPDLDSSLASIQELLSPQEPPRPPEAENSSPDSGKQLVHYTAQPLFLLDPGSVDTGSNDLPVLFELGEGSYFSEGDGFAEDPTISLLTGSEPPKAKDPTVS
# In short: as §1
# SPIC = biological target: T8, SPIC (Homo sapiens, UniProt Q8N5J4 1-248); conditions: protein: recombinant; tags: N-terminal GST; dsDNA, one strand shown
# T8 sequence: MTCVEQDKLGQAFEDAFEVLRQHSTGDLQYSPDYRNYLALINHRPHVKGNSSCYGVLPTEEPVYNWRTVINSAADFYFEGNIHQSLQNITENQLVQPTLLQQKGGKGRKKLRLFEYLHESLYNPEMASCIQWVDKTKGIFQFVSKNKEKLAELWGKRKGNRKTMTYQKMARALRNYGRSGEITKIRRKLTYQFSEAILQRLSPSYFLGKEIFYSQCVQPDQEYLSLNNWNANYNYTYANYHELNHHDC
# In short: as §1
# ELF4 = ELF4 (Homo sapiens, UniProt Q99607 1-663); conditions: protein: recombinant; tags: N-terminal GST; dsDNA, one strand shown
# Chain of ELF4 (Q99607 whole entry): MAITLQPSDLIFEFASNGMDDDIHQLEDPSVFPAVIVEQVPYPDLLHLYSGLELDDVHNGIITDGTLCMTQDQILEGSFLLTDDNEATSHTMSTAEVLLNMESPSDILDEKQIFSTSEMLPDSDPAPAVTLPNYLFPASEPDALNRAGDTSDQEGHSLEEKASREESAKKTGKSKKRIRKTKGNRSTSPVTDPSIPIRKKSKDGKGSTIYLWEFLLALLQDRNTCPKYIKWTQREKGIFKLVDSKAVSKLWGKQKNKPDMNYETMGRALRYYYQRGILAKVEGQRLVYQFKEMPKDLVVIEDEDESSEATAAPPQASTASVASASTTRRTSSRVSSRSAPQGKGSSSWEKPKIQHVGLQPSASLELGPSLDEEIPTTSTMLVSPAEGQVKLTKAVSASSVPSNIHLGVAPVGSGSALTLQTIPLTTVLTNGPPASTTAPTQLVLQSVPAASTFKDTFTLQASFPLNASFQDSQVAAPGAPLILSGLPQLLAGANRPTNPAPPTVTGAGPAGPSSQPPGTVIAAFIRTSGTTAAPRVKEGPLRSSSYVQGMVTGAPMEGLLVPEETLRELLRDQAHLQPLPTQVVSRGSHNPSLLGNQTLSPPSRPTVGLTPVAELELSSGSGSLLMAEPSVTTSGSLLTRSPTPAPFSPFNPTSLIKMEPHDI
# In short: as §1
# ELK4 = biological target: T9, ELK4 (Homo sapiens, UniProt P28324-2 1-405); conditions: protein: recombinant; tags: N-terminal GST; dsDNA, one strand shown
# T9 sequence: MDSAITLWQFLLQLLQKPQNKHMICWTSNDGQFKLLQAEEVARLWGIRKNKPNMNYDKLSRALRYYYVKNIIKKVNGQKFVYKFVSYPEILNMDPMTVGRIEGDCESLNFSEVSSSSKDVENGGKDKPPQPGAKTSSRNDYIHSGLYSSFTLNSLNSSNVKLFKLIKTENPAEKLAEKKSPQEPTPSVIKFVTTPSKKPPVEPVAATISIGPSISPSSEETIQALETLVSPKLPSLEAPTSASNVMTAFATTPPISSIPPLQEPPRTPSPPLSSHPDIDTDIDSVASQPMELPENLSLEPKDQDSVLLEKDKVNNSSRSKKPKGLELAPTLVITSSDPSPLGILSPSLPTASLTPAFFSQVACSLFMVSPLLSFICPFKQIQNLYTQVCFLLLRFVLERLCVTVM
# In short: as §1
# ETV2 = biological target: T10, ETV2 (Homo sapiens, UniProt O00321 1-342); conditions: protein: recombinant; tags: N-terminal GST; dsDNA, one strand shown
# T10 sequence: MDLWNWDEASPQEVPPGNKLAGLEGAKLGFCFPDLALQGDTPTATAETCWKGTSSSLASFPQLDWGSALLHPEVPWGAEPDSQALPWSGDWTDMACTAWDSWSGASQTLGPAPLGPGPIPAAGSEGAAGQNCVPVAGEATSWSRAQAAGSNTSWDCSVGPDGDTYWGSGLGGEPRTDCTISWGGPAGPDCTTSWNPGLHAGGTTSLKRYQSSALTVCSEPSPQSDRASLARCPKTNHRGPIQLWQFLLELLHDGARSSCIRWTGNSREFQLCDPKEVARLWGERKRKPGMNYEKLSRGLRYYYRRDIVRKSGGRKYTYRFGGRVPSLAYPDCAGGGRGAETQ
# In short: as §1
# ELF3 = biological target: T11, ELF3 (Homo sapiens, UniProt P78545 1-371); conditions: protein: recombinant; tags: N-terminal GST; dsDNA, one strand shown
# T11 sequence: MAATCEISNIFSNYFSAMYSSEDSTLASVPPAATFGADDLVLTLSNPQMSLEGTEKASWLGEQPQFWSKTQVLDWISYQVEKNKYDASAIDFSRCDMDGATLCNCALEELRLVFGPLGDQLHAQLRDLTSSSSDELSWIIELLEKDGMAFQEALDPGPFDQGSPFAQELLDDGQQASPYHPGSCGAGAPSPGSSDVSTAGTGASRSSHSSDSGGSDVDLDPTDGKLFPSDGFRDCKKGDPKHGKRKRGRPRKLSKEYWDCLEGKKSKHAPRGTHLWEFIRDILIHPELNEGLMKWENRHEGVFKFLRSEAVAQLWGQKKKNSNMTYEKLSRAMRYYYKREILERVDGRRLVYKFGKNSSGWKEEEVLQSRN
# In short: as §1
# CRX = CRX (Homo sapiens, UniProt O43186 1-299); conditions: protein: recombinant; tags: N-terminal GST; dsDNA, one strand shown
# Chain of CRX (O43186 whole entry): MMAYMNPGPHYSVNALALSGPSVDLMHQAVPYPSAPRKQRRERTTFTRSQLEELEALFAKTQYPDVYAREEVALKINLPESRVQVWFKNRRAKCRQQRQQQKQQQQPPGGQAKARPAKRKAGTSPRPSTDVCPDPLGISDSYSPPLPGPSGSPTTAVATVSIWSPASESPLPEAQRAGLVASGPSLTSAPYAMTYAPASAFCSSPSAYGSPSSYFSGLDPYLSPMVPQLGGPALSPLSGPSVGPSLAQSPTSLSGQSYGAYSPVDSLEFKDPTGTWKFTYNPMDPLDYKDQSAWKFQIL
# In short: as §1
# ETV1 = ETV1 (Homo sapiens, UniProt P50549 1-477); conditions: protein: recombinant; tags: N-terminal GST; dsDNA, one strand shown
# Chain of ETV1 (P50549 whole entry): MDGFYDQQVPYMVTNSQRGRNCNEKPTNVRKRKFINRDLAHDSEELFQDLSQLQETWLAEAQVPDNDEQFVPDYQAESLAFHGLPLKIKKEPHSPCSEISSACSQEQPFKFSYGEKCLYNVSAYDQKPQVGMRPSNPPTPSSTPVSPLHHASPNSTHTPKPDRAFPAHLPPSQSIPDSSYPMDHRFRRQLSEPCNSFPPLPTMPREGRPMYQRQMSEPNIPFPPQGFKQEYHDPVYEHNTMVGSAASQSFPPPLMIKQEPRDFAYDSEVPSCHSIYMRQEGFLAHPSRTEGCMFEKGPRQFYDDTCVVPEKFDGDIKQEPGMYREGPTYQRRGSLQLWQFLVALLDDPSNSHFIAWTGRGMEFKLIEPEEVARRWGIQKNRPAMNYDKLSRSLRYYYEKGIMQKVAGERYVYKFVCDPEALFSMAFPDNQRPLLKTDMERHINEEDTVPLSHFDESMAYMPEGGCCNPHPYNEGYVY
# In short: as §1
sequence,measurement,setting,value
AAGTTT,binding signal,FLI1,"1.42 fold enrichment (6-mer frequency, TF over GST control)"
same,binding signal,ELK1,"1.48 fold enrichment (6-mer frequency, TF over GST control)"
same,binding signal,GABPA,"1.42 fold enrichment (6-mer frequency, TF over GST control)"
same,binding signal,ERG,"1.36 fold enrichment (6-mer frequency, TF over GST control)"
same,binding signal,ELF1,"1.37 fold enrichment (6-mer frequency, TF over GST control)"
same,binding signal,EHF,"1.5 fold enrichment (6-mer frequency, TF over GST control)"
same,binding signal,SPI1,"1.45 fold enrichment (6-mer frequency, TF over GST control)"
same,binding signal,SPIB,"1.6 fold enrichment (6-mer frequency, TF over GST control)"
same,binding signal,ELK3,"1.44 fold enrichment (6-mer frequency, TF over GST control)"
same,binding signal,FEV,"1.35 fold enrichment (6-mer frequency, TF over GST control)"
same,binding signal,ETV5,"1.37 fold enrichment (6-mer frequency, TF over GST control)"
same,binding signal,HSF1,"1.5 fold enrichment (6-mer frequency, TF over GST control)"
same,binding signal,SPIC,"1.29 fold enrichment (6-mer frequency, TF over GST control)"
same,binding signal,ELF4,"1.39 fold enrichment (6-mer frequency, TF over GST control)"
same,binding signal,ELK4,"1.27 fold enrichment (6-mer frequency, TF over GST control)"
same,binding signal,ETV2,"1.44 fold enrichment (6-mer frequency, TF over GST control)"
same,binding signal,ELF3,"1.35 fold enrichment (6-mer frequency, TF over GST control)"
same,binding signal,CRX,"1.38 fold enrichment (6-mer frequency, TF over GST control)"
same,binding signal,ETV1,"1.51 fold enrichment (6-mer frequency, TF over GST control)"
